High-throughput results deposited in PubChem by Center for Chemical Genomics, University of Michigan.
This is a sample that favours compounds with a hit; in the whole collection about 0.93% have one here.
TAR Tat displ = TAR RNA-Tat peptide displacers, HIV-1, primary screen, biochemical, FRET, FAM/TAMRA-labeled Tat. HIV-1 TAR RNA, Tat peptide displacement FRET; stronger effect = higher value. z-score (no concentration beside the values). actives 0.6% (n = 100,000). AID 1259389, 2018; active means z-score of 3 or more in at least 2 runs
CDC25B CDK2 inh = primary biochemical HTRF screen for blockers of M-phase inducer phosphatase 2 binding to CDK2/cyclin A; HTRF CDC25B-CDK2/CyclinA binding, anti-His/anti-Flag; stronger effect = higher value; z-score (concentration not given with the values); actives 0.72% (n = 94,000); in the data active means z-score above about 3.2
Numbers without * were called inactive; / = no result shown; ! = a repeat was not active.

SMILES	TAR Tat displ	CDC25B CDK2 inh
Cn1ncc2c(N3CCN(C(c4ccccc4)c4ccccc4)CC3)ncnc21	3.1	/
CC1(C(=O)NC2CCCCC2)Cn2c(ccc2-c2ccco2)C(=O)N1Cc1ccco1 (stereo unspecified)	-6.9	/
CN(C)CCN(Cc1ccccc1)c1ncnc2onc(-c3ccc(Cl)cc3)c12	-2.1	-1.4
CSc1ccc(C2CC(=O)N3CN(Cc4ccccc4)CSC3=C2C#N)cc1 (stereo unspecified)	-2.2	1.5
C=CCN1C(=O)C(=O)c2cccc(C)c21	2.5	-0.28
Cc1ccc(OC(=O)c2nc(S(C)(=O)=O)ncc2Cl)cc1	0.58	0.63
CC(C)c1ccc2c(c1)[C@@H]1C=CC[C@@H]1[C@H](c1ccc(C(=O)O)cc1)N2	/	-0.29
COc1ccc(C(=O)CSc2n[nH]c(-c3ccco3)n2)cc1C	-1.9	-3.2
CC(=O)Nc1cccc(OCc2cc(=O)n3oc(C)cc3n2)c1	8.1*	-2
CC(C)(C)c1ccc(CN(C(=O)c2cc(-c3ccccc3)on2)C2CCS(=O)(=O)C2)cc1 (stereo unspecified)	1.7	0.14
CCOc1ccc(/C(O)=C2\C(=O)C(=O)N(c3nnc(C)s3)C2c2ccc(C(C)(C)C)cc2)cc1 (stereo unspecified)	/	-4.1
CC(=O)N1c2ccc(S(=O)(=O)N3CCCCC3)cc2CC1C(=O)NCCN1CCCC1 (stereo unspecified)	0.78	/
CC1CCN(c2cc(NCCCN(C)C)c3c4c(onc24)-c2ccccc2C3=O)CC1	16*	1.8
COc1cc2nc(Nc3ccc(C)c(Cl)c3)nc(N)c2cc1OC	1.3	4.9
COC(=O)c1sc2ccc(N)cc2c1OC	-2.8	5.4*
CC(=O)C(C(C)=O)C1=C([N+](=O)[O-])C(=O)C(=O)c2ccccc21	/	3.5*
Cc1cc(C)c(-c2c(N(Cc3ccccc3)C(C)C)c(=O)c2=O)cc1C	0.52	/
COCCNc1cc(N2CCN(c3ccccn3)CC2)c2noc3c2c1C(=O)c1ccccc1-3	-2.2	2.7
COc1ccc(S(=O)(=O)NC2CCCCC2)cc1-c1nnc2c3ccccc3c(C)nn12	0.61	0.34
O=C(CCCc1nnc2n3nc(-c4ccccc4)nc3c3ccccc3n12)NCCN1CCCC1	1.5	0.24
O=C(C1CCCN(S(=O)(=O)N2CCCCC2)C1)N1CCN(c2ccccc2)CC1 (stereo unspecified)	15*	/
Cc1ccc(NS(=O)(=O)c2cn(C)c(C)n2)c(Cl)c1	2	/
O=C1c2ccccc2-c2onc3c(N4CCN(c5ccc(F)cc5)CC4)cc(NCCO)c1c23	2.4	6.3
O=C(Cn1ncn2c(cc3ccccc32)c1=O)N1CCOCC1	0.77	0.36
CCOc1ccccc1Nc1nc2ccccc2n2nnnc12	-3.5	-2.3
SMILES	TAR Tat displ	CDC25B CDK2 inh
C=CC[n+]1ccc(/C=C2\Sc3ccccc3N2C)cc1	1.6	-3.4
COc1cccc(C2CC(=O)N3CN(C4CCCC4)CSC3=C2C#N)c1 (stereo unspecified)	2	5.7*
COc1ccc(Oc2ccc([N+](=O)[O-])c3nonc23)cc1	/	12*
CCOC(=O)c1c(S(=O)(=O)Nc2ccc(OCC)cc2)c(C)n(C)c1C	1.6	/
CC(=O)c1cccc(-n2c(N)c(C#N)c3nc4ccccc4nc32)c1	/	0
CN(C)CCNc1cc(N2CCCCC2)c2noc3c2c1C(=O)c1ccccc1-3	17*	6.2*
N.N.N.N.N.N.N.N.N.N.N.N.N.N.O.O.[Cl-].[Cl-].[Cl-].[Cl-].[Cl-].[Cl-].[Ru+4].[Ru+5].[Ru+5]	/	4.2*
CCOC(=O)c1ccc(NC(=S)NC(NC(=O)c2ccccc2Br)C(Cl)(Cl)Cl)cc1 (stereo unspecified)	/	1.8
Cc1cccc(Nc2ncnc3c2cnn3-c2ccccc2)c1	/	0.32
Cc1c(C(=O)N2CCOCC2)sc2nc3n(c(=O)c12)CCCCC3	2.5	/
COc1cccc([C@@H]2Nc3ccc(C(=O)O)cc3[C@@H]3C=CC[C@@H]32)c1OC	-0.49	0.41
CC1CCCN(c2cc(NC(C)C)c3c4c(onc24)-c2ccccc2C3=O)C1 (stereo unspecified)	0.41	-0.58
CN(C(=O)CCNS(=O)(=O)c1ccc2c(c1)c(=O)n(C)c(=O)n2C)C1CCCCC1	/	-1.5
Cn1c2c(c(=O)[nH]c1=O)C(c1ccc([N+](=O)[O-])o1)C1=C(N2)c2ccccc2C1=O (stereo unspecified)	3.6*	0.36
O=S(=O)(c1ccc(Cl)cc1)c1cnc2ccccc2c1N1CCCCC1	-0.13	2.9
Cc1noc2ncnc(N3CCCC(C(=O)NCCN4CCOCC4)C3)c12 (stereo unspecified)	1.3	/
Cc1cc2c(NC(=O)c3ccccc3C(=O)O)cccc2nn1	/	21*
CCn1c2ccccc2c2cc(CN3CCN(Cc4cccc([N+](=O)[O-])c4)CC3)ccc21	/	2.7
CC(C)(CO)NCc1cc(Br)ccc1OCc1ccccc1	-0.65	0.31
CCOc1ccc(Oc2nc(C)nc3sc(C)c(C)c23)cc1	7.5*	/
COc1ccc(CCNS(=O)(=O)C2CCS(=O)(=O)C2)cc1OC (stereo unspecified)	-0.09	-1.2
O=S(=O)(c1ccc(Cl)cc1)c1nc(-c2cccs2)oc1NCc1ccccc1	-1.9	0.34
COc1ccc(CN2CSC3=C(C#N)C(c4ccc(Cl)cc4)CC(=O)N3C2)cc1 (stereo unspecified)	-0.55	3.8*
Cc1c(C(=O)O)sc2ncnc(NC3CC3)c12	0.22	/
O=S1(=O)C[C@H](NCc2ccccc2)[C@@H](S(=O)(=O)c2ccccc2)C1	-1.2	-1.4
SMILES	TAR Tat displ	CDC25B CDK2 inh
Cc1ccc(-c2n[nH]c(=O)c3c2CCCC3)cc1S(=O)(=O)N(C)c1ccc(Br)cc1	-0.49	0.37
O=C(O)c1cccc(O)c1O	9.6*	/
O=C(Cn1cc(S(=O)(=O)N2CCCC2)c(S(=O)(=O)N2CCCC2)c1)Nc1nccs1	1.6	/
CCCS(=O)(=O)N1CCCc2ccc(NS(=O)(=O)c3ccc(OC)cc3OC)cc21	6*	/
O=C(NC1CCCCC1)C1CCCN(c2nnc(-n3cccc3)s2)C1 (stereo unspecified)	0.99	-1.8
CC1CSc2ccc(S(=O)(=O)Nc3cc(F)ccc3F)cc2NC1=O (stereo unspecified)	0.96	/
O=C(c1cccs1)N1CCN(CCOc2ccccc2)CC1	/	4.3
Cc1ccc(C(=O)Nc2nc(-c3ccc(Br)cc3)ns2)cc1	0.91	0.21
O=C(COCc1cc(-c2cccs2)on1)Nc1ccccc1Br	10*	/
COc1cccc(-c2cc(C(F)(F)F)nc(-n3ccnc3)n2)c1	/	-1.4
CN(C)c1ccc(CNS(=O)(=O)c2ccc(-c3ccc(=O)[nH]n3)o2)cc1	0.56	/
Cc1ccc(CSc2nc3c(c(=O)[nH]2)C(c2cc(C)ccc2C)CC(=O)N3)cc1 (stereo unspecified)	1.5	-1.4
O=c1cc(CSc2nnc(-c3ccc(Cl)cc3)o2)nc2sc(C3CC3)nn12	14*	-2.2
COc1cccc(C2CC(=O)N3CN(c4ccc(N(C)C)cc4)CSC3=C2C#N)c1 (stereo unspecified)	-1.3	7.2*
c1ccc(-c2ccc(C3Nc4cccc5cccc(c45)N3)cc2)cc1	5.3	0.78
CC(C)C(=O)N(c1ccc2oc(=O)sc2c1)S(=O)(=O)c1cccs1	0.34	-2.8
Cc1cc(C)c2oc(C(=O)Nc3sc4c(c3C(=O)NCc3ccco3)CCC4)cc(=O)c2c1	-0.05	-1.2
Cc1cc(=O)[nH]c(-c2cccs2)n1	/	0.45
